For twelve compounds, Potency results are on record in PubChem BioAssay (Tox21).

SMILES strings stand for the structures. Unmarked numbers belong to inactive results. Results filed as inconclusive are left out. Active and inactive are the calls of the source. Unless noted, calls come from the whole dose curve.

A short description of experiment [1]: Nuclear factor erythroid 2-related factor 2/antioxidant responsive element (Nrf2/ARE) small molecule agonists: qHTS cell viability counter screen in human keratinocytes (AID 1919968; active = well fitted curve in the direction sought with a large enough effect in the repeat runs; an effect the other way counts as inactive or inconclusive; note: nearly all actives have a fitted effect of over 55% in size). The method, boiled down: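 After a 5 h attachment period, ARE-reporter keratinocytes were dosed with compounds in DMSO and then cultured 23 h at 37 C. Cell viability came from CellTiter-Fluor signal read after a further 1 h.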
(Quantitative high-throughput screening tests each substance at several concentrations.)

Experiment [2] is described as follows: Nuclear factor erythroid 2-related factor 2/antioxidant responsive element (Nrf2/ARE) small molecule agonists: luciferase reporter gene qHTS assay in human keratinocytes (AID 1919969). Note: nearly all actives have a fitted effect of over 35% in size. Note: potency is the fitted concentration of half-maximal effect.
Experiment [3] deals with Gonadotropin-releasing hormone receptor (Homo sapiens) (UniProt P30968). In words: Human gonadotropin-releasing hormone receptor (GnRHR) small molecule agonists, calcium flux assay in GnRHR-HEK293 cells (AID 1920063). Note: nearly all actives have a fitted effect of over 35% in size. The method, boiled down: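 We seeded human GnRHR-expressing HEK293 cells for 18 hours, loaded them with calcium dye for an hour at 37 C, added test compounds, and recorded fluorescence intensity kinetically for three minutes.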
Sequence of Gonadotropin-releasing hormone receptor (Homo sapiens) (P30968 whole entry, looked up): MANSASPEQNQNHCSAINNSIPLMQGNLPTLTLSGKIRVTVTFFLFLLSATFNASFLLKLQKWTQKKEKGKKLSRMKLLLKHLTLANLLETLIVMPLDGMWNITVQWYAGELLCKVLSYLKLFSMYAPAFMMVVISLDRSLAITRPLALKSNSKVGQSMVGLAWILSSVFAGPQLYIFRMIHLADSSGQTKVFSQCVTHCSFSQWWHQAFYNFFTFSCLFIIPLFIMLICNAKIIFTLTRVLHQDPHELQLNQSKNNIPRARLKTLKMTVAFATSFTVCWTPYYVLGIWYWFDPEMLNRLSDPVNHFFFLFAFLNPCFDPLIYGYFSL
A general note: A change in cytosolic calcium serves as a functional read-out for many receptors and channels.

Experiment [4] addresses KiSS-1 receptor (Homo sapiens) (UniProt Q969F8). The experiment can be described thus: Human kisspeptin (KISS1R) small molecule agonists, calcium flux assay in KISS1R-HEK293 cells (AID 1920064; active = well fitted curve in the direction sought with a large enough effect in the repeat runs; an effect the other way counts as inactive or inconclusive). The method, boiled down: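 Kinetic calcium assay, 1 s sampling over 3 min at Ex/Em 480/540, in HEK293 cells engineered with human KISS1R; compounds delivered in DMSO after 1 h dye loading.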

Experiment [5] in a line: G protein-coupled receptor (GPCR) small molecule agonists, calcium flux assay: HEK293 wild type cell line counter screen (AID 1920065). An outline of the steps: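 Calcium-sensitive dye, loaded 1 h at 37 C into cells cultured 18 h, reports compound-evoked calcium release as fluorescence (Ex/Em 480/540), measured over 3 min. Agonist mode; 15-point titrations, triplicate.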

A short description of experiment [6]: p53 small molecule agonists, cell-based qHTS assay with rat liver microsomes: qHTS cell viability counter screen (AID 1963580). Note: nearly all actives have a fitted effect of over 45% in size. An outline of the steps:
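HCT-116 p53RE-bla, 4,000 cells/well, 5 h pre-incubation; cpd + rat liver microsomes 0.5 mg/mL + NADPH 0.5 mg/mL (final); 16 h, 37 C; CellTiter-Glo, 30 min RT; luminescence.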

Experiment [7] in a line: p53 small molecule agonists, cell-based qHTS assay: qHTS cell viability counter screen (AID 1963581). Note: nearly all actives have a fitted effect of over 45% in size. Note: potency is the fitted concentration of half-maximal effect. An outline of the steps:
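Following 5 h attachment, HCT-116 p53RE-bla cells took up compound for 16 h at 37 C; the reporter was read with B/G FRET substrate (2 h RT), and viability then via CellTiter-Glo ATP luminescence.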

In experiment [8] the target is 5-hydroxytryptamine receptor 2A (Homo sapiens) (UniProt P28223). In words: 5-hydroxytryptamine receptor 2A (HTR2A) small molecule antagonists, cell-based qHTS assay (AID 1963586). Note: nearly all actives have a fitted effect of over 45% in size. An outline of the steps: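 Antagonist-mode intracellular calcium assay: DOI (4 nM) added after 5 min compound pre-incubation at room temperature to dye-loaded HTR2A-CHO cells. Fluorescence followed for 3 min, sampled every second.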
Sequence of 5-hydroxytryptamine receptor 2A (Homo sapiens) (P28223 whole entry, looked up): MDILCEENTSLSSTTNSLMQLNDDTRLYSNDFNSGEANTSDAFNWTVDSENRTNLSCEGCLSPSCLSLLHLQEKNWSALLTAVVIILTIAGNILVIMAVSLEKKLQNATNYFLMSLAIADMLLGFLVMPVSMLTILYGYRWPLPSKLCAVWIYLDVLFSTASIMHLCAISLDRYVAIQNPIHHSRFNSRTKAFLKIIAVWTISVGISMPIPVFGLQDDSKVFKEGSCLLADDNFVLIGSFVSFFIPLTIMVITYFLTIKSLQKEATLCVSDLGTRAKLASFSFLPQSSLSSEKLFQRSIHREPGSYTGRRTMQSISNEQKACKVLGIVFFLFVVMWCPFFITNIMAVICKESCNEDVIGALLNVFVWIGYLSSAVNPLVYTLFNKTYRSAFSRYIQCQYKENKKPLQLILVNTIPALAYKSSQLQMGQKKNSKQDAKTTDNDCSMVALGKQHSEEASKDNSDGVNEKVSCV

Experiment [9] has the same target. In words: 5-hydroxytryptamine receptor 2A (HTR2A) small molecule agonists, cell-based qHTS assay (AID 1963587). Note: nearly all actives have a fitted effect of over 30% in size. An outline of the steps:
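Kinetic calcium-flux fluorescence (2 min, 1 sec intervals) after compound addition in agonist mode. HTR2A-CHO cells were cultured 18 h, then dye-loaded 1 h at 37 C.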

Experiment [10] addresses Muscarinic acetylcholine receptor M1 (Homo sapiens) (UniProt P11229). The experiment can be described thus: Cholinergic receptor muscarinic 1 (CHRM1) small molecule antagonists, cell-based qHTS assay (AID 1963588). Note: nearly all actives have a fitted effect of over 40% in size. The method, boiled down:
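CHRM1-CHO calcium-flux assay, antagonist mode. Cells were seeded 18 h, dye-loaded 1 h at 37 C and given compound for 5 min at RT, then acetylcholine was added at 50nM. FDSS fluorescence was read 3 min; 15 concentrations, three runs.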

Experiment [11] has the same target. In words: Cholinergic receptor muscarinic 1 (CHRM1) small molecule agonists, cell-based qHTS assay (AID 1963589). Note: nearly all actives have a fitted effect of over 35% in size. An outline of the steps: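 Measures agonist-induced intracellular calcium rise. Stable human CHRM1 CHO line, 1 h dye load at 37 C, compounds from DMSO, kinetic fluorescence read.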
Experiment [12] in a line: cAMP Responsive Elements (CRE) small molecule agonists, cell-based qHTS assay (AID 1963590). An outline of the steps:
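A CRE-responsive beta-lactamase reporter in HEK 293T cells was used. Treatment ran 3 h at 37 C; detection used LiveBLAzer B/G FRET substrate for 2 h at room temperature.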

Experiment [13] is described as follows: cAMP Responsive Elements (CRE) small molecule antagonists, cell-based qHTS assay (AID 1963591; active = well fitted inhibition curve with a large enough effect in the signal ratio in the repeat runs, not every such curve was filed as active; the % refers to the signal ratio). The method, boiled down:
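HEK293T cells carrying a CRE-driven beta-lactamase reporter receive compound and NKH477 (0.25 uM final) for 3 h. Fluorescence from LiveBLAzer B/G FRET substrate is read after 2 h at room temperature.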

Experiment [14] deals with Beta-2 adrenergic receptor (Homo sapiens) (UniProt P07550). The experiment can be described thus: Adrenergic beta2 receptor (ADRB2) small molecule antagonists, cell-based qHTS assay (AID 1963592). Note: series mostly up to about 92 µM; nearly all actives have a fitted effect of over 50% in size. The method, boiled down:
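Cells (CHO, stable ADRB2 overexpression) incubated 18-20hr at 37C; compounds added from DMSO; agonist mix (1nM isoproterenol, 100uM IBMX, 25uM Ro-20-1724) added; 0.5hr RT; d2-cAMP and anti-cAMP-cryptate added; 1hr RT; 665/615 nm read.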

For experiment [15] the target is unchanged. The experiment can be described thus: Adrenergic beta2 receptor (ADRB2) small molecule agonists, cell-based qHTS assay (AID 1963593).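 Note: CHO cells stably overexpressing human ADRB2.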 An outline of the steps:
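CHO cells stably over-expressing ADRB2 were plated overnight at 37C, then dosed with compounds plus a stimulation mix containing 100uM IBMX and 25uM Ro-20-1724 for 0.5hr at room temperature. cAMP was measured by HTRF competition, 1hr.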

Experiment [16] deals with D(2) dopamine receptor (Homo sapiens) (UniProt P14416). The experiment can be described thus: Dopamine D2 receptor (DRD2) small molecule antagonists, cell-based qHTS assay (AID 1963595; active = well fitted inhibition curve with a large enough effect in the signal ratio in the repeat runs, with a control signal flat; the % refers to the signal ratio). An outline of the steps: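 Stable D2 receptor HEK293 line, 24 h after seeding. Compound preincubated 10 min, then quinpirole (12 nM) with forskolin analogue NKH477 (200 nM), 30 min, room temperature. Detection by time-resolved FRET of cAMP.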
Sequence of D(2) dopamine receptor (Homo sapiens) (P14416 whole entry, looked up): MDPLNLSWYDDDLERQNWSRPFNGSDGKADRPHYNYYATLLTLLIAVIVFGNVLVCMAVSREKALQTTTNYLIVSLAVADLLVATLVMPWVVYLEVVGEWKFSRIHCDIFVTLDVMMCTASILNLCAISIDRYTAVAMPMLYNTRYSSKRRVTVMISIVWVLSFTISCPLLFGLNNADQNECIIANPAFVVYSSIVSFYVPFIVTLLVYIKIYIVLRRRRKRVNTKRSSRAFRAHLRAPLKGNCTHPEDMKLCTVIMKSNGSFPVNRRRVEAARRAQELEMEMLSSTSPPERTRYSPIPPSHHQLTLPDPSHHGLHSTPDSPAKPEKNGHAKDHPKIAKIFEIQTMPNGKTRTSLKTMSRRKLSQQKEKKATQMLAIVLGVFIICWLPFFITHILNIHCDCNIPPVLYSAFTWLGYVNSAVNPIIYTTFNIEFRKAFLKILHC

Experiment [17] can be described thus: p53 small molecule agonists, cell-based qHTS assay with human liver microsomes: qHTS cell viability counter screen (AID 1963579). Note: nearly all actives have a fitted effect of over 45% in size. An outline of the steps: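 Luminescent CellTiter-Glo read-out, 30 min at room temperature, gauged cytotoxicity in p53RE-bla cells exposed 16 h at 37 C to DMSO-dissolved compounds with metabolic activation by human liver microsomes and NADPH, each 0.5 mg/mL final.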

The target in experiment [18] is D(2) dopamine receptor (Homo sapiens) (UniProt P14416). In words: Dopamine D2 receptor (DRD2) small molecule agonists, cell-based qHTS assay (AID 1963594). Note: nearly all actives have a fitted effect of over 35% in size. The method, boiled down: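 cAMP accumulation in DRD2-HEK293 cells measured by HTRF after 1 h detection; compounds added 10 min before NKH477 (200nM […]) forskolin-analogue stimulation, 30 min at room temperature, with Ro20-1724 present at 0.1 mM final.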

Experiment [19] is described as follows: p53 small molecule agonists, cell-based qHTS assay (AID 1963582; active = well fitted activation curve with a large enough effect in the signal ratio in the repeat runs, not every such curve was filed as active; the % refers to the signal ratio). An outline of the steps:
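In this cell-based concentration-response screen, a p53 response element drives beta-lactamase; cells received DMSO-borne compounds after 5 h culture and were incubated a further 16 h before FRET substrate development.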

Sequence of Muscarinic acetylcholine receptor M1 (Homo sapiens) (P11229 whole entry, looked up): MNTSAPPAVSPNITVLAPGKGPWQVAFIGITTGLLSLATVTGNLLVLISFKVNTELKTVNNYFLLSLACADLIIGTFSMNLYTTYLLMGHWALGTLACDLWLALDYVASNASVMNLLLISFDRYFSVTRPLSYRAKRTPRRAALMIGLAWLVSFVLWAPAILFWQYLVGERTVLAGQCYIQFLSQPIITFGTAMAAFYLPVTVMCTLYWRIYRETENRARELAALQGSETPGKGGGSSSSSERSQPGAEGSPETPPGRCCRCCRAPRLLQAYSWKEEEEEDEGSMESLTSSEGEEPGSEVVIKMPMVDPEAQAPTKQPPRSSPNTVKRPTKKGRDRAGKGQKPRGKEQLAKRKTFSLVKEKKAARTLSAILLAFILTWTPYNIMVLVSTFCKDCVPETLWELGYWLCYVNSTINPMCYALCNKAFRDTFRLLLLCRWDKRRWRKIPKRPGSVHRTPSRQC
Sequence of KiSS-1 receptor (Homo sapiens) (Q969F8 whole entry, looked up): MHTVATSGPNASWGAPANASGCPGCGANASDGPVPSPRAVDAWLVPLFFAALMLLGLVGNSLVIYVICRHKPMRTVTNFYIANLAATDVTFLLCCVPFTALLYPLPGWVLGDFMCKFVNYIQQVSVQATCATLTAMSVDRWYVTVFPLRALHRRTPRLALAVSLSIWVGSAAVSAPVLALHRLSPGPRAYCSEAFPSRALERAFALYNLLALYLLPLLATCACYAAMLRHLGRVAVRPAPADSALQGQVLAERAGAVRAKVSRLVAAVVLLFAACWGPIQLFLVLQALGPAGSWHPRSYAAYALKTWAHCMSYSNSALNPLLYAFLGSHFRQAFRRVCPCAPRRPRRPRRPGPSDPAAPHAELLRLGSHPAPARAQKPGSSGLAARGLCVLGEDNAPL
Sequence of Beta-2 adrenergic receptor (Homo sapiens) (P07550 whole entry, looked up): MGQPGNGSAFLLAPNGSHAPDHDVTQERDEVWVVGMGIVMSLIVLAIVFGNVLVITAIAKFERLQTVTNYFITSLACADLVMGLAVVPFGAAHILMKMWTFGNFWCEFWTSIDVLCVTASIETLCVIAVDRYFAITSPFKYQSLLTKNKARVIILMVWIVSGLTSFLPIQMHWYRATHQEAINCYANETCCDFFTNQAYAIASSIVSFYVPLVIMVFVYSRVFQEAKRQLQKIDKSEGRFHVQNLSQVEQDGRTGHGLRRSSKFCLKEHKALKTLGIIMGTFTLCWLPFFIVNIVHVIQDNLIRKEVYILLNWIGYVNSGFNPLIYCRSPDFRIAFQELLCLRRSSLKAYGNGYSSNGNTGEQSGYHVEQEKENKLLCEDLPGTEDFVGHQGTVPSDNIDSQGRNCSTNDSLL

With `CC(=O)NC1CCSC1=O` (stereo not drawn), the Potency result in experiment [1], in [2], in [3], in experiment [4], in experiment [5] and in experiment [6] was “inactive” in each case. In addition, the Potency result in [7], in [8], in experiment [9], in experiment [10], in experiment [11] and in experiment [12] was “inactive” each time. In addition, the Potency result in experiment [13], in experiment [14] and in [15] was “inactive” throughout.
Take `NNC(N)=O`: the Potency entry in experiment [1], in [2], in experiment [3], in experiment [4], in experiment [5] and in experiment [6] was “inactive” throughout. Besides, the Potency result in [7], in [8], in [9], in [10], in [11] and in experiment [12] was “inactive” throughout. For the same compound, the Potency result in [14] and in experiment [16] was “inactive” in each case.
In the case of `CCc1cc2c(s1)-n1c(C)nnc1CN=C2c1ccccc1Cl`, the Potency entry in experiment [1], in [2], in experiment [3], in experiment [4], in [5] and in [17] was “inactive” throughout. Further, the Potency result in [8], in experiment [10], in experiment [11], in [12], in [14] and in [16] was “inactive” throughout.
As for `O=Cc1ccc2c(c1)OCO2`, the Potency entry in experiment [1], in experiment [2], in experiment [3], in [4], in experiment [5] and in experiment [17] was “inactive” throughout. Moreover, the Potency result in experiment [6], in experiment [8], in experiment [9], in experiment [10], in [11] and in experiment [12] was “inactive” in each case. The Potency result in experiment [14], in [18] and in experiment [16] was “inactive” in each case.
Regarding `CS(=O)(=O)c1ccc(C(=O)C2C(=O)CCCC2=O)c([N+](=O)[O-])c1`, the Potency entry in [1], in [2], in [3], in experiment [4], in experiment [5] and in experiment [17] was “inactive” throughout. For the same compound, the Potency result in experiment [7], in experiment [8], in experiment [9], in experiment [14] and in [16] was “inactive” each time.
Turning to `CCC1(CC)C(=O)NC(=O)NC1=O`, the Potency result in experiment [1], in [2], in experiment [3], in experiment [4], in experiment [5] and in experiment [17] was “inactive” throughout. The Potency result in [8], in experiment [9], in experiment [10], in [11], in experiment [12] and in experiment [13] was “inactive” throughout. For the same compound, the Potency entry in experiment [14] and in experiment [18] was “inactive” throughout.
As to `CN(C)CCN(C)C`, the Potency result in experiment [1], in experiment [2], in experiment [3], in experiment [4], in experiment [5] and in [17] was “inactive” each time. Moreover, the Potency result in experiment [6], in experiment [9], in experiment [10], in experiment [11], in [12] and in [13] was “inactive” in each case. The Potency entry in experiment [14], in experiment [15], in [18] and in experiment [16] was “inactive” each time.
As for `COP(=S)(OC)Oc1ccc([N+](=O)[O-])c(C)c1`, the Potency result in [1], in experiment [2], in experiment [3], in experiment [4], in experiment [5] and in experiment [17] was “inactive” each time. Further, the Potency result in experiment [19], in experiment [8], in experiment [9], in experiment [11], in experiment [12] and in experiment [13] was “inactive” throughout. Further, the Potency entry in experiment [14] and in experiment [16] was “inactive” each time. Moreover, the Potency in experiment [7] was 0.363 µM (active).
As for `CN(C)C1CCCCC1`, the Potency entry in [1], in [2], in experiment [3], in [4], in experiment [5] and in experiment [17] was “inactive” each time. Further, the Potency entry in experiment [7], in experiment [8], in experiment [9], in experiment [10], in [11] and in [12] was “inactive” throughout. The Potency result in experiment [13], in [14], in experiment [18] and in [16] was “inactive” in each case.
Regarding `OCCBr`, the Potency entry in experiment [1], in experiment [2], in [3], in experiment [4], in experiment [5] and in experiment [17] was “inactive” throughout. Also, the Potency result in experiment [10], in experiment [12], in experiment [13], in experiment [14], in experiment [18] and in experiment [16] was “inactive” throughout.
Regarding `Cc1ccccc1CO[C@@H]1C[C@@]2(C(C)C)CC[C@]1(C)O2`, the Potency entry in experiment [1], in experiment [2], in experiment [3], in experiment [4], in experiment [5] and in [17] was “inactive” each time. The Potency entry in experiment [6], in [8], in experiment [9], in [11], in experiment [14] and in [15] was “inactive” each time. For the same compound, the Potency result in experiment [18] and in experiment [16] was “inactive” each time.
For `c1csc(-c2ccc(-c3cccs3)s2)c1`, the Potency result in experiment [1], in experiment [3], in experiment [4], in [5], in experiment [6] and in experiment [7] was “inactive” each time. The Potency entry in experiment [8], in experiment [9], in [10], in experiment [11], in experiment [14] and in [15] was “inactive” throughout. For the same compound, in [16], the Potency result was “inactive”. Besides, the Potency in experiment [2] is 8.63 µM (active).
